Molecules are shown by their SMILES. About 83,000 compounds went through this panel and 20% of them were active in at least one assay; those are over-represented in the sample as a whole.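 The test compound was applied at a single concentration to cells in 96-well plates for 48 hours, and percent growth was recorded.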 Values without a mark were called inactive. Active and inactive are the calls of the source. Rule for the calls: active = growth percent below 10; inactive = the rest.

Common to all, as to experiment: NCI-60 one-dose screen, 48 h (100 = growth as untreated, 0 = no growth, -100 = all killed)
What all share (conditions): 10 µM

In assay [1] the test system is T-47D breast.
The test system of assay [2] is BT-549 breast.
Assay [3] relates to MDA-MB-435 melanoma.
Assay [4] concerns SW-620 colon.
Assay [5] deals with MCF7 breast.
Assay [6] relates to HCT-116 colon.
The test system of assay [7] is HCC-2998 colon.
Assay [8] concerns KM12 colon.

Consider `C#CCOc1c(OC)cc(C(=O)/C(C)=C/c2cccc(N=[N+]=[N-])c2)cc1OC`, for which the growth in assay [1] is 44.3%; in assay [2], 11.4%; in assay [3], -19% (active); in assay [4] it was 36.5%; in assay [5] it was 16.4%; in assay [6], 6.9% (active). The growth in assay [7] was 21.4%; in assay [8], 26.6%.
As for `CC[C@H]1OC(=O)[C@H](C)[C@@H](O[C@H]2C[C@@](C)(OC)[C@@H](O)[C@H](C)O2)[C@H](C)[C@@H](O[C@@H]2O[C@H](C)C[C@H](N(C)C)[C@H]2O)[C@](C)(OC)C/C(C)=C2/O[C@@]1(C)C=C2C`, the growth is 41.8% in assay [1]; 78.7% in assay [2]; -83.4% (active) in assay [3]; -100% (active) in assay [4]; -8.4% (active) in assay [5]; 4.59% (active) in assay [6]. In addition, the values for the growth in assay [7] and in assay [8] were -85.8% (active) and 18.2%, respectively.
Take `CSc1ccc(-c2cc(-c3ccc(NC(=O)CCCN4CCCC4)cc3)nc(-c3ccc(NC(=O)CCCN4CCCC4)cc3)c2)cc1`: the growth in assay [1] is 102%; in assay [2], 77.6%; in assay [3], 79.7%; in assay [4], 67.6%; in assay [5] it was -86.4% (active); in assay [6] it was 80.4%. Besides, the growth in assay [7] is 86.3%; in assay [8], 24.6%.
Consider `S=C(NCc1ccccc1)NCc1ccccc1`, for which the growth in assay [1] was 94.6%; in assay [2], 95.4%; in assay [3], 101%; in assay [4] it was 100%; in assay [5] it was 96.3%; in assay [6], 97.3%. Further, the growth in assay [7] is 111%; in assay [8], 102%.
`CC(C)(C)c1ccc(S(=O)(=O)N[C@H]2CC[C@H]3[C@@H]4CCc5cc(O)ccc5[C@H]4CC[C@]23C)cc1`: the growth in assay [1] is 26.2%; in assay [2] it was 43.9%; in assay [3], 30.4%; in assay [4], 58.5%; in assay [5], 14.9%; in assay [6], 22.1%. Further, the growth in assay [7] is 74.4%; in assay [8] it was 39.2%.
With `CCOC(=O)Cn1c(=O)c2sc3ncccc3c2n2nnc(-c3ccccc3)c12`, the growth in assay [1] is 94.3%; in assay [2], 98.2%; in assay [3], 104%; in assay [4] it was 119%; in assay [5] it was 79.8%; in assay [6] it was 91.5%. Besides, the growth in assay [7] and in assay [8] was 114% each time.
`CCN1CC(CCN2CCOCC2)C(C(c2ccccc2)c2ccccc2)C1=O` (stereo not drawn): the growth in assay [1] was 99.6%; in assay [2], 109%; in assay [3] it was 99.3%; in assay [4], 106%; in assay [5], 97.9%; in assay [6], 114%. Further, the results for the growth in assay [7] and in assay [8] were 105% and 117%, respectively.
Regarding `Oc1ccc(/C=N/N=C2c3ccccc3-c3ccccc32)c(O)c1`, the growth is 42.8% in assay [1]; 78.4% in assay [2]; 21.5% in assay [3]; 75.4% in assay [4]; 43.3% in assay [5]; 66.1% in assay [6]. For the same molecule, the growth in assay [7] is 80.9%; in assay [8], 52.2%.
On to `COc1cc2cc(Oc3ccc(NC(=O)c4cc(C(F)(F)F)cc(C(F)(F)F)c4)cc3)c(C)nc2cc1OC`, for which the growth was 86.7% in assay [1]; 52.4% in assay [2]; 49.1% in assay [3]; 47.4% in assay [4]; 29.5% in assay [5]; 19.2% in assay [6]. Moreover, the results for the growth in assay [7] and in assay [8] were 73.9% and 37.6%, respectively.
With `CN(C)c1ccc(/C=N/NC(=O)c2cccc3ccccc23)c(Cl)c1`, the growth was 25.4% in assay [1]; 45.3% in assay [2]; -22.1% (active) in assay [3]; 24.2% in assay [4]; 15.1% in assay [5]; 31% in assay [6]. Also, the growth was 61.2% in assay [7] and 22.7% in assay [8].
As for `O=C(Nc1ccc2c(O)cc(S(=O)(=O)O)cc2c1)c1ccc([N+](=O)[O-])cc1`, the growth in assay [1] was 86%; in assay [2], 94.3%; in assay [3] it was 106%; in assay [4], 100%; in assay [5] it was 96.3%; in assay [6], 94.1%. Besides, the growth is 108% in assay [7] and 97.2% in assay [8].
Consider `O=C(CI)OCC(COC(=O)CI)OC(=O)CI`, for which the growth in assay [1] was 35.4%; in assay [2] it was 74.6%; in assay [3] it was 91.5%; in assay [4] it was 27.5%; in assay [5] it was 56.1%; in assay [6], 56.3%. The growth in assay [7] and in assay [8] was 102% in each case.
In the case of `COc1cc2ncnc(NC3CCC(O)CC3)c2cc1OC` (stereo not drawn), the growth in assay [1] was 80.3%; in assay [2], 92.1%; in assay [3], 106%; in assay [4] it was 101%; in assay [5], 88.3%; in assay [6] it was 91.4%. Further, the values for the growth in assay [7] and in assay [8] were 106% and 95.3%, respectively.
With `COc1cc2cc(Oc3ccc(NC(=O)c4cccc(C(F)(F)F)c4)cc3)c(C)nc2cc1OC`, the growth in assay [1] was 91.6%; in assay [2], 16.3%; in assay [3], 24.5%; in assay [4] it was 54.8%; in assay [5] it was 31%; in assay [6], 18.1%. The growth is 62.3% in assay [7] and 25.8% in assay [8].
In the case of `COc1cc(/C=C2\CCCC3=C2NC(N)=NC3c2cc(OC)c(OC)c(OC)c2)cc(OC)c1OC` (stereo not drawn), the growth in assay [1] is 27.5%; in assay [2], -38.7% (active); in assay [3], -17.9% (active); in assay [4], -22.3% (active); in assay [5], 43%; in assay [6] it was -81.6% (active). Moreover, the growth in assay [7] was -35.2% (active); in assay [8], -75.8% (active).
With `O=C(Nc1ccc(NS(=O)(=O)c2ccc(F)cc2)cc1)C12CC3CC(CC(C3)C1)C2`, the growth in assay [1] was 76.2%; in assay [2] it was 93.8%; in assay [3], 95.9%; in assay [4], 99.4%; in assay [5] it was 78%; in assay [6], 97.8%. Also, the growth in assay [7] was 96.4%; in assay [8] it was 99.4%.

The values above are taken from PubChem BioAssay (NCI).
